Screening data (PubChem)
gsp antagonist – antagonists of gsp mutant (McCune-Albright syndrome). gsp-mutant cells, cAMP HTRF, 30 min. AID 624288. Potency, µM (titrated, usually from 76.9 µM), for inactives: at the highest dose activity change, negative = inhibition, hits mostly inhibitors. 340,000 tested, 0.4% active; calls by dose curve; cell line not stated here;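 further: intracellular cAMP measured with PDE inhibitor Ro 20-1724 present during compound exposure; potency means the concentration at half of the fitted maximal effect; on the % scale 0 is the no-effect control and ±100 the full control effect; nearly all actives have a fitted effect of over 65% in size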
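Measurement of cellular cAMP by homogeneous time-resolved fluorescence following a 30 min compound exposure at 37C. The PDE inhibitor […] was present throughout; the assay buffer was DPBS with 0.05% BSA and 0.005% Tween 20.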
RXFP1 agonist – RXFP1 (human) receptor agonism; 370,000 tested, 0.3% active; Potency, µM (titrated, usually from 57.5 µM), for the others: top-dose activation, usual class: activators; HEK293T-RXFP1 cAMP TR-FRET, 30 min; response scale: percent of porcine relaxin response, buffer zero; further: potency means the concentration at half of the fitted maximal effect; on the % scale 0 is the no-effect control and ±100 the full control effect; nearly all actives have a fitted effect of over 60% in size
Target sequence (Q9HBX9 whole entry, looked up): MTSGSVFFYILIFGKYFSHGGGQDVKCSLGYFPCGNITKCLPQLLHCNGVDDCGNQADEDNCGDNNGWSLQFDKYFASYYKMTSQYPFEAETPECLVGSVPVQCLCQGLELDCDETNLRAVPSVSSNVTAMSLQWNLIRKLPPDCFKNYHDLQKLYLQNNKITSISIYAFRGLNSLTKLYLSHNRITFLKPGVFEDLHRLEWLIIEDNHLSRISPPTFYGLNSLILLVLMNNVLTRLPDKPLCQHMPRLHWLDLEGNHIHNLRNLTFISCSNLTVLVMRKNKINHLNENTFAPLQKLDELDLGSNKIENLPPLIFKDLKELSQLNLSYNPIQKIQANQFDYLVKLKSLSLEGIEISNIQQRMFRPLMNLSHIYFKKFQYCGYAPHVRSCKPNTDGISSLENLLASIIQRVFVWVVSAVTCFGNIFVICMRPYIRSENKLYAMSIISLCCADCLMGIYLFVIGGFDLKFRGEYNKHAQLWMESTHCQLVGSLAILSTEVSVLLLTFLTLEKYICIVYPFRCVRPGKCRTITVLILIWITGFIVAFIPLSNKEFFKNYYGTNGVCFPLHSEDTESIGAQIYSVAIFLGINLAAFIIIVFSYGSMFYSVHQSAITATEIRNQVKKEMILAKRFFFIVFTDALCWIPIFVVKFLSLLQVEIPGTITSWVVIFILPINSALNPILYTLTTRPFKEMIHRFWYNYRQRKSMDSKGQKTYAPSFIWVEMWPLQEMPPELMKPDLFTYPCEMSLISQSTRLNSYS
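HEK293 cells stably expressing RXFP1, treated 30 min at 37C with compounds plus PDE4 inhibitor Ro 20174; cAMP measured by HTRF TR-FRET. Normalized to buffer and 29 nM porcine relaxin; EC50 by Hill fit.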
PTHR1 ag – agonists of human PTHR1 parathyroid hormone receptor; Q03431; HEK293 GP2 PTHR1 cells, GloSensor cAMP luminescence, 1 h; Potency, µM (series often up to 115 µM), inactives show top-dose activation, actives largely listed as activators; 410,000 tested, 0.075% active; AID 743266; further: potency means the concentration at half of the fitted maximal effect; nearly all actives have a fitted effect of over 55% in size
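HEK-293-derived GP2 cells expressing PTHR1 and a GloSensor cAMP reporter, 3,000/well, plated overnight, given luciferin plus IBMX (each 0.5 mM as added) for 1 h at 37 °C, then compound for 1 h at 37 °C. Luminescence was read after 15 min at room temperature.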
gsp agonist – agonists of gsp mutant (McCune-Albright syndrome). gsp mutant cells, cAMP HTRF, 30 min. Potency, µM (doses to about 76.9 µM), for inactives: at the highest dose activation (cAMP increase), most hits filed as activators. 340,000 tested, 0.13% active; active means well fitted activation curve with a large enough effect; inconclusive means small, poorly fitted or top-dose-only effect, or another doubt; inactive means no such curve, though single readings can be large or run the other way; cell line not stated here;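 further: phosphodiesterase inhibitor Ro 20-1724 added with compounds to block cAMP breakdown; potency means the concentration at half of the fitted maximal effect; nearly all actives have a fitted effect of over 60% in size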
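Cells in DMEM/10% FBS with G418 were pretreated with compounds in DMSO plus […] (300 uM stock) for 30 min at 37C. cAMP was measured by HTRF (cAMP-d2 plus anti-cAMP antibody-K) after 30 min at room temperature.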
RXFP1 antag – antagonists of human relaxin receptor RXFP1; Q9HBX9; HEK293-RXFP1, relaxin-stimulated cAMP HTRF, 30 min; active compounds read low; 350,000 tested, 0.59% active; activity change, negative = inhibition, % at 57.5 µM;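 active means activity change of -60% or lower, but not beyond a set lower limit; inconclusive means change between -60% and -40%, or beyond the set limit; inactive means change above -40%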; further: on the % scale 0 is the no-effect control and ±100 the full control effect
The depositor's hits bear a star; i = inactive; ? = inconclusive; . = no result given; + = active, no number; [ ] = remark or other dose. A selection: hits, their analogues and other compounds. The true share with any hit is near 1%. Unless noted, the call rests on the fitted dose curve; in most records, active means well fitted curve in the direction sought with a large enough effect; inconclusive means small, poorly fitted or top-dose-only effect, or another doubt; inactive means no such curve, though single readings can be large; an effect the other way counts as inactive or inconclusive.

SMILES | gsp antagonist | RXFP1 agonist | PTHR1 ag | gsp agonist | RXFP1 antag
COc1cccc(CNC(=O)c2cc(S(=O)(=O)N3CCOCC3)cn2C)c1 | 0% | 0% | -13% | -9% | -82*
CCn1c(C)cc(/C=C2/SC(=S)NC2=O)c1C | 5% | -2% | i | -21% | 10
O=C1NC(=Nc2ccccc2)S/C1=C\C=C\c1ccco1 | -24% | 1% | -34% | -30% | -102*
CCc1ccc(CNC(=O)C2CCCN(c3nn4cc(-c5ccc(F)cc5)nc4s3)C2)cc1 (centres undefined) | . | 5% | -26% | . | -21
CC(=O)c1ccc(N(C)C)cc1 | -11% | 0% | 0%[57.5 µM] | -76% | -12
Cc1ccc(C(=O)Nc2ncc([N+](=O)[O-])s2)cc1 | 25µM* | 1% | -29% | 7% | -15
CCCn1c(/C=C/c2cc[n+](C)cc2)nc2ccccc21 | 12% | 20µM* | i | ? | 16
CC(=O)c1sc(N/N=C\c2c(O)ccc3ccccc23)nc1C | -6% | . | -10% | 12% | -82*
COc1ccc(-c2cc(C(C)=O)c(C)n2CCC(=O)Nc2cccc(C)c2C)cc1 | . | -1% | i | . | -19
CCCCC1=CC2=C(c3ccco3)C(=O)C(C)(OC(=O)c3ccc(OC)cc3)C(=O)C2=CN1Cc1ccc(OC)cc1 (centres undefined) | . | 14% | . | . | .
CCOc1ccccc1NC(=O)Cn1ncc2c(=O)oc3ccc(C)cc3c21 | . | 7% | -23% | . | -5
CCc1cc2c(=O)c(-c3ccc4c(c3)OCCO4)c(C)oc2cc1OS(C)(=O)=O | 50µM* | 1% | -38% | -19% | 5
CC(C)=CCc1c(O)cc2oc3c(CC=C(C)C)c(O)c(O)c(CC=C(C)C)c3c(=O)c2c1O | 32µM* | -1% | -16% | ? | -14
COc1cccc(CNc2ccc(Br)cn2)c1O | -8% | -1% | -40%[57.5 µM] | 6% | 3
CCCCCCCCCCCCCCC[C@H](O)[C@@H](N)CO | . | . | . | . | 6
O=C(Nc1ccc(OC(F)(F)F)cc1)Nc1cccc([N+](=O)[O-])c1 | ? | -1% | -35% | 10% | -74*
O=C(Nc1nc(-c2cccs2)c(C(=O)C(F)(F)F)s1)c1ccccc1 | ? | 9% | -95% | 33% | .
CC(Sc1ccc2ccccc2n1)C(=O)O (centres undefined) | 16% | 11µM* | i | 133%[15.4 µM] | 48
CCN(CC)CCOC(=O)c1ccc(NC(=O)/C=C/c2cccs2)cc1 | 9% | 2% | -9% | 1% | 2
CCOc1ccc(-c2cnc(NCc3ccc(OC)cc3OC)n2C)cc1 | . | 1% | i | . | .
CCCCN(CC)C(=O)c1ccc2c(c1)NC(=O)c1ccccc1S2 | . | 0% | -42% | . | 1
O=S(=O)(c1ccccc1)c1nc(-c2ccco2)oc1N1CCOCC1 | -1% | 0% | -6%[57.5 µM] | -45% | 3
Cc1sc(N/N=C/c2ccco2)nc1-c1ccccc1 | -11% | 0% | -23% | -2% | -89*
C=CCc1ccccc1OCc1nc2ccc(C)cc2[nH]1 | . | -1% | -5% | . | -3
Cc1cccc2c1-c1sc(C(=O)NCCCN3CCN(c4cccc(Cl)c4)CC3)cc1CO2 | . | 3% | -26% | . | .
SMILES | gsp antagonist | RXFP1 agonist | PTHR1 ag | gsp agonist | RXFP1 antag
CC(=O)N1CCc2c(sc3c2c(=O)n(-c2ccc(C)cc2)c(=O)n3Cc2ccccc2C)C1 | . | 2% | -46% | . | .
COc1ccc(-n2c(=O)c3ccc(C(=O)NCc4ccc(C)cc4)cc3n(CC(=O)Nc3cccc(F)c3)c2=O)cc1 | . | 32µM* | i | . | .
CC(=O)Oc1ccc(C(=O)Nc2ccccc2NC(=O)c2ccc(OC(C)=O)cc2)cc1 | 25µM* | -4% | -10% | -2% | 6
CC(=O)c1c(C)[nH]c(C(=O)OCC(=O)Nc2cccc(S(=O)(=O)N3CCCC3)c2)c1C | 32µM* | 1% | -38% | -71% | -2
Cc1ccc(-n2c(C)cc(C(=O)CSc3nncs3)c2C)cc1 | 25µM* | 1% | -46%[57.5 µM] | -10% | -15
O=[N+]([O-])c1ccc(O)c(C=Nc2cccc3ccccc23)c1 | 2% | 1% | i | -22% | -96*
CC1CN(c2ccc([N+](=O)[O-])c(NCCOc3ccc(Cl)cc3)c2)CC(C)N1 (centres undefined) | 2% | 2% | i | -12% | -97*
COc1ccc(-c2csc(NC(=O)c3ccccc3Br)c2C(=O)O)cc1 | -28% | 7% | -15% | -4%[15.4 µM] | -9
CC(C)C(=O)N1CCN(c2ccc(NC(=O)c3cccs3)cc2Cl)CC1 | 28µM* | -2% | -16% | -21% | -8
O=C1Nc2ccc(Br)cc2/C1=C/C(=O)c1ccccc1 | -4% | . | -42% | 10% | -82*
COc1cccc(/C=N/Nc2ncnc(Cl)c2N)c1O | -1% | 3% | i | -10% | -39
Cc1ccc(Cl)cc1-n1ncc2c(NC3CCCCC3)ncnc21 | . | 3% | -40% | . | -32
CCOC(=O)c1ccc(-c2ccc3oc(-c4ccsc4)cc(=O)c3c2)cc1F | 7.1µM* | . | -17% | . | .
Cc1cc(C)n2nc3nc4c(cc3c2n1)CCCC4 | 19% | 13% | -4%[57.5 µM] | 14µM* | 3
Cc1nnc(Sc2cc(NCCCO)c([N+](=O)[O-])c3nonc23)s1 | -25% | 25% | -78% | -1%[15.4 µM] | -68*
CCN(CC)CCCN(C(=O)c1ccco1)c1nc(-c2ccc(Cl)cc2)cs1 | 2% | 1% | i | -54% | -96*
CN(CC(=O)Nc1ccc(F)cc1)C(=O)COC(=O)c1cccc(N(C)C)c1 | -4% | 3% | -24% | 25µM* | 10
O=C(Cn1c(C(=O)N2CCc3ccccc3C2)cc2sccc21)c1ccccc1 | 0% | 0% | 22µM* | 20% | -2
Cc1cccc2c(N=NC(=O)c3ccc(NS(=O)(=O)c4cccs4)cc3)c(O)[nH]c12 | 25µM* | 0% | -69% | -3% | -9
CC(=O)N(CC(O)CO)c1c(I)c(C(=O)NCCO)c(I)c(C(=O)NCC(O)CO)c1I (centres undefined) | . | . | . | . | -9
O=C(CSc1nc2ccccc2o1)N/N=C/c1ccc(O)c(O)c1 | -11% | 0% | -3% | 17% | 6
